# Source: PMC7862700, “An all-to-all approach to the identification of sequence-specific readers for epigenetic DNA modifications on cytosine”
# Legend:
# Assay in all cases: DAPPL (digital affinity profiling via proximity ligation, sequencing); 10 mM Tris-HCl pH 7.5, 50 mM NaCl, 1 mM DTT, 4% glycerol, room temperature, 30 min; GST-TFs on glutathione beads, 16-mer random dsDNA library, 0.1% formaldehyde crosslink after washing; high values mean tight binding
# FEV = molecular target: T1, FEV (Homo sapiens, UniProt Q99581 1-238); settings: protein: recombinant; tags: N-terminal GST; dsDNA, one strand shown
# T1 sequence: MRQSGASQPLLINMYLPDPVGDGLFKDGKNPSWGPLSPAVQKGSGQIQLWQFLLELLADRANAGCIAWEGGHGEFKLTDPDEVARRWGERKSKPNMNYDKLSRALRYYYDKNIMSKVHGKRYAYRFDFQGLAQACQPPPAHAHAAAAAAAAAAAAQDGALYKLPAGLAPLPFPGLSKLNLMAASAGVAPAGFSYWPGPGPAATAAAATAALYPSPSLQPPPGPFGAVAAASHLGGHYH
# Summary of the method: (§1)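 GST fusions of human transcription factors were expressed in yeast and captured with glutathione beads. Once given DNA barcodes and pooled alongside a tag-only sample, they were incubated for 30 min at room temperature with 200 nmole of a random double-stranded 16-mer DNA library in Tris/NaCl/DTT/glycerol buffer, then washed, crosslinked (0.1% formaldehyde), proximity-ligated, PCR-amplified and sequenced on an Illumina NextSeq500. The binding signal of each hexamer is its read frequency for a factor divided by its frequency for the tag-only sample.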
# ETV5 = ETV5 (Homo sapiens, UniProt P41161 1-510); settings: protein: recombinant; tags: N-terminal GST; dsDNA, one strand shown
# Sequence of ETV5 (P41161 whole entry): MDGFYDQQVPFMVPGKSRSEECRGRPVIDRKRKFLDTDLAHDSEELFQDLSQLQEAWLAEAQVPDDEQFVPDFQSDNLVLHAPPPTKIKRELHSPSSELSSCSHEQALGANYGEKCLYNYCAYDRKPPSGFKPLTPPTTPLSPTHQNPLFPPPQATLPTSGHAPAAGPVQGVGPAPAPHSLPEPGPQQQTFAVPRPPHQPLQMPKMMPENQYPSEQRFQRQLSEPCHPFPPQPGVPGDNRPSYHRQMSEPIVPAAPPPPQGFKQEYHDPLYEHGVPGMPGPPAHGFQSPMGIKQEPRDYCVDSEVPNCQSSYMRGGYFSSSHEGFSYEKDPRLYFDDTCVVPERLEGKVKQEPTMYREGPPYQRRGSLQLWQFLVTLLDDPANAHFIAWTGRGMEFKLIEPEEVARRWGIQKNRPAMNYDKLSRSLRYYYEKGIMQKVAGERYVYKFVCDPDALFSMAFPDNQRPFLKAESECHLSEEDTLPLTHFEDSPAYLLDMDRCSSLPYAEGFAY
# Summary of the method: as §1
# HSF1 = HSF1 (Homo sapiens, UniProt Q00613 1-529); settings: protein: recombinant; tags: N-terminal GST; chain copies: 3; dsDNA, one strand shown
# Sequence of HSF1 (Q00613 whole entry): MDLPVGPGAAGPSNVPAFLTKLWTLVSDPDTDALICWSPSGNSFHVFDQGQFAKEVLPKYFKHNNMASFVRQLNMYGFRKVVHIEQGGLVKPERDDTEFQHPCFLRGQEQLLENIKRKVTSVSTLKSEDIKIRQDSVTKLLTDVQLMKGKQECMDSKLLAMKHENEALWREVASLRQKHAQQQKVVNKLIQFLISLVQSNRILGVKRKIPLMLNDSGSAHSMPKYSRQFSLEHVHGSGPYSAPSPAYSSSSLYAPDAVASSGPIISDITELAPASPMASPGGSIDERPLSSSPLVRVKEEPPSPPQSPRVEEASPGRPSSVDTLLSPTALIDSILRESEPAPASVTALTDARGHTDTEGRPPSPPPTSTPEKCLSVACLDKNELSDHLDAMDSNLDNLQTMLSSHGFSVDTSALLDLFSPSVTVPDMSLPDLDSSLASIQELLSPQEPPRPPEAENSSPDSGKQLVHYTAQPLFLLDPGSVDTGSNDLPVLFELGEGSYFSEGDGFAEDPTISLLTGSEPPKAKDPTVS
# Summary of the method: as §1
# SPIC = molecular target: T2, SPIC (Homo sapiens, UniProt Q8N5J4 1-248); settings: protein: recombinant; tags: N-terminal GST; dsDNA, one strand shown
# T2 sequence: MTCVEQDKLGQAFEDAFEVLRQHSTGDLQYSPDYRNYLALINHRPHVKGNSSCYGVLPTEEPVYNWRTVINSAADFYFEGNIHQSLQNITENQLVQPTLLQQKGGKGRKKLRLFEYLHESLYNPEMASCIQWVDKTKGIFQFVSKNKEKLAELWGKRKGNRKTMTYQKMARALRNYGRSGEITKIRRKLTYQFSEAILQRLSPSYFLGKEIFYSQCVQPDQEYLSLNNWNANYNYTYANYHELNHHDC
# Summary of the method: as §1
# ELF4 = ELF4 (Homo sapiens, UniProt Q99607 1-663); settings: protein: recombinant; tags: N-terminal GST; dsDNA, one strand shown
# Sequence of ELF4 (Q99607 whole entry): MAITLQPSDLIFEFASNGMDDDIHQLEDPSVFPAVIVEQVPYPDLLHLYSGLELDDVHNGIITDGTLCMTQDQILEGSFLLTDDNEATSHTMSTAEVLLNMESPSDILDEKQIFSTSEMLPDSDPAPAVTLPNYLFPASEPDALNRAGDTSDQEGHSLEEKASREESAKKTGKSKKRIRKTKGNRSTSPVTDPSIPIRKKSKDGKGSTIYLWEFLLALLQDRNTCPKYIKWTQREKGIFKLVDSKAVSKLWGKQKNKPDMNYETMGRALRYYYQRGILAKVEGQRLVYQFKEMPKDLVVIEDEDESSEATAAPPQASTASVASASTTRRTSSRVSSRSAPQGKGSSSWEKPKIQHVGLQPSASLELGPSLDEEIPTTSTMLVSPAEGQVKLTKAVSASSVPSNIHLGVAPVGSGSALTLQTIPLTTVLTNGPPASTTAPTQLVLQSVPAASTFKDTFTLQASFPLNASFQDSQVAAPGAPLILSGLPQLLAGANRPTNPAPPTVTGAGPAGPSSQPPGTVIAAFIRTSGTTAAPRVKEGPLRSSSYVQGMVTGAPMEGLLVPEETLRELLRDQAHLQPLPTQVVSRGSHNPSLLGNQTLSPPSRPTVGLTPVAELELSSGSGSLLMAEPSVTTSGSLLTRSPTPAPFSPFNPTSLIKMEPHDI
# Summary of the method: as §1
# ELK4 = molecular target: T3, ELK4 (Homo sapiens, UniProt P28324-2 1-405); settings: protein: recombinant; tags: N-terminal GST; dsDNA, one strand shown
# T3 sequence: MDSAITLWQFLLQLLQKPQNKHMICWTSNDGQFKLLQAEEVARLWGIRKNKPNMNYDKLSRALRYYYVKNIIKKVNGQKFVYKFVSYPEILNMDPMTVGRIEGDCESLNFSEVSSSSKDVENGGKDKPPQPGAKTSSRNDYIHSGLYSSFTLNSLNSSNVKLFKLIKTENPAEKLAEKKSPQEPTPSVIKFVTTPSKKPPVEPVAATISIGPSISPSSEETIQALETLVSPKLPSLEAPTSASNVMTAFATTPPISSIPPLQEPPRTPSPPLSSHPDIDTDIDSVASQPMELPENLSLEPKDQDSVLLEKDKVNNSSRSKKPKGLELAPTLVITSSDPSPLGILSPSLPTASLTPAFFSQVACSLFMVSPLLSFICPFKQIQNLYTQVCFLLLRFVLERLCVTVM
# Summary of the method: as §1
# ETV2 = molecular target: T4, ETV2 (Homo sapiens, UniProt O00321 1-342); settings: protein: recombinant; tags: N-terminal GST; dsDNA, one strand shown
# T4 sequence: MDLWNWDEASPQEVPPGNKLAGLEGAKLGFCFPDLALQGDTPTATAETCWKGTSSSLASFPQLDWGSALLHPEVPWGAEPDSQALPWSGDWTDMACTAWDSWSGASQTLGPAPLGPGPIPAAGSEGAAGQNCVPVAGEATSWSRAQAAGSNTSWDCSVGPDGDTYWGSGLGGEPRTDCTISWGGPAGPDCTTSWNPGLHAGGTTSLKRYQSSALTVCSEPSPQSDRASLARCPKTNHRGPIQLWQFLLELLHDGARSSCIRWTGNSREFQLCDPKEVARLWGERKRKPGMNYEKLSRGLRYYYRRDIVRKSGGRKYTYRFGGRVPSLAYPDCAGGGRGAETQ
# Summary of the method: as §1
# ELF3 = molecular target: T5, ELF3 (Homo sapiens, UniProt P78545 1-371); settings: protein: recombinant; tags: N-terminal GST; dsDNA, one strand shown
# T5 sequence: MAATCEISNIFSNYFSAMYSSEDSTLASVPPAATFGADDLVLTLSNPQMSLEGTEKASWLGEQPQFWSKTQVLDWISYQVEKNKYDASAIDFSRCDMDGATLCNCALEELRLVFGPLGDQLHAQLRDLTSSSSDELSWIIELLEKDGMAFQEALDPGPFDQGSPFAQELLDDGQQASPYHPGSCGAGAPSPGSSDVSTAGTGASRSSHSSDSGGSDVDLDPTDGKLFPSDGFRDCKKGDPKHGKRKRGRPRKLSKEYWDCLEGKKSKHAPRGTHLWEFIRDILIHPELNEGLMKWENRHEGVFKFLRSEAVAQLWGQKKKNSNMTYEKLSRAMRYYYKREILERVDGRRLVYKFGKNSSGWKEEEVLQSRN
# Summary of the method: as §1
# CRX = CRX (Homo sapiens, UniProt O43186 1-299); settings: protein: recombinant; tags: N-terminal GST; dsDNA, one strand shown
# Sequence of CRX (O43186 whole entry): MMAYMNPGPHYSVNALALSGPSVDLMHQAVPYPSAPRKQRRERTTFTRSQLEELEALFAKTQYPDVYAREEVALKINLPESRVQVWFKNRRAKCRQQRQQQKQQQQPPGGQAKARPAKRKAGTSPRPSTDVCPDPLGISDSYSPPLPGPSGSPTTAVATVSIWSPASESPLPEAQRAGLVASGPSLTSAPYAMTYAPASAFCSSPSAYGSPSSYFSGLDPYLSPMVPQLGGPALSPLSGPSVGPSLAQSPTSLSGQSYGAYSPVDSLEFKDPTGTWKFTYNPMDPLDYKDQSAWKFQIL
# Summary of the method: as §1
# ETV1 = ETV1 (Homo sapiens, UniProt P50549 1-477); settings: protein: recombinant; tags: N-terminal GST; dsDNA, one strand shown
# Sequence of ETV1 (P50549 whole entry): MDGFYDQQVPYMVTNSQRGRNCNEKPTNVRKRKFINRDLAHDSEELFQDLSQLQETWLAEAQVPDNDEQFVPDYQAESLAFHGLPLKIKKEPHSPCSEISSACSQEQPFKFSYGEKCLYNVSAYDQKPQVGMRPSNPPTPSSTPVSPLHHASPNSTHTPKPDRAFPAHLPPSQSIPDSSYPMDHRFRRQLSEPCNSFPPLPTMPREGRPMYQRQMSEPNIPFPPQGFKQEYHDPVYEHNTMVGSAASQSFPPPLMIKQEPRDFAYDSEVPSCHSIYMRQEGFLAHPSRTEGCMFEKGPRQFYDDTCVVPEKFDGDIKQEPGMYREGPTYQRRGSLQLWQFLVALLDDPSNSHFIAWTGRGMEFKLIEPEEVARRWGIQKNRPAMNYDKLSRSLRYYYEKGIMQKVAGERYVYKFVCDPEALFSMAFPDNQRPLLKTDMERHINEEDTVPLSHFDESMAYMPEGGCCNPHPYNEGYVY
# Summary of the method: as §1
sequence,measurement,setting,value
TCTCAT,binding signal,FEV,"1.27 fold enrichment (6-mer frequency, TF over GST control)"
same,binding signal,ETV5,"1.39 fold enrichment (6-mer frequency, TF over GST control)"
same,binding signal,HSF1,"1.29 fold enrichment (6-mer frequency, TF over GST control)"
same,binding signal,SPIC,"1.46 fold enrichment (6-mer frequency, TF over GST control)"
same,binding signal,ELF4,"1.25 fold enrichment (6-mer frequency, TF over GST control)"
same,binding signal,ELK4,"1.37 fold enrichment (6-mer frequency, TF over GST control)"
same,binding signal,ETV2,"1.46 fold enrichment (6-mer frequency, TF over GST control)"
same,binding signal,ELF3,"1.32 fold enrichment (6-mer frequency, TF over GST control)"
same,binding signal,CRX,"1.36 fold enrichment (6-mer frequency, TF over GST control)"
same,binding signal,ETV1,"1.38 fold enrichment (6-mer frequency, TF over GST control)"
